40 compounds from PubChem BioAssay (Tox21) can be followed below.

Results filed as inconclusive are left out. Values without a mark were called inactive. Active and inactive are the calls of the source. Calls come from the whole dose curve; as a rule, active = well fitted inhibition curve with a large enough effect in the repeat runs; inconclusive = weak or mixed curves; inactive = flat fitted curve, though single readings scatter.
% is set by controls: 0 for no effect and ±100 for the full control effect; potency is the fitted concentration of half-maximal effect.

A short description of the assay: qHTS assay to identify small molecule HDAC inhibitors (AID 1259364). For activity change, negative = inhibition: top concentration of the series differs between compounds. Note: nearly all actives have a fitted effect of over 45% in size. To be noted: HCT-116 HDAC-Glo I/II luminescence, 2 h; series mostly up to 92.4 µM; activity change, negative = inhibition: at the top concentration. The source says: U.S. Tox21 Program National Center for Advancing Translational Sciences [NCATS] NIH Chemical Genomics Center [NCGC] U.S. Environmental Protection Agency [EPA] National Institutes of Environmental Health Sciences [NIEHS] National Toxicology Program [NTP] U.S. Food and Drug Administration [FDA] Tox21 Assay Overview: Histone deacetylases (HDACs) are a group of epigenetic enzymes that regulate gene expression by histone deacetylation. HDACs are capable of introducing epigenetic modifications and such aberrations contribute to the onset and progression of several human diseases, thus making HDACs a popular therapeutic target. For identifying endogenous class I/II HDAC inhibitors a homogenous, luminogenic HDAC I/II cell based assay was used to measure the relative activity of class I and II HDACs from cells. Wild type HCT-116 cells were used to screen Tox21 libraries for identifying class I/II HDAC inhibitors.
Tox21 Assay Protocol Summary: HCT-116 cells were dispensed at 1,500 per well in 5uL of culture medium into white solid bottom 1536-well plates (Greiner Bio-One, Monroe, NC) using a Multidrop Combi (Thermo Scientific, Waltham, MA) dispenser. The assay plates were incubated at 37 C and 5% CO2 for an overnight, and then 23nL of compounds dissolved in DMSO and positive control were transferred using a Pintool station (Wako, San Diego, CA). The assay plates were incubated at 37C and 5% CO2 for 2hr. After compound treatment, 4uL of HDAC-Glo reagent (Promega Corporation, Madison, WI) was added to each well of the assay plates using Flying Reagent Dispenser (FRD, Aurora Discovery, San Diego, CA) and incubated the assay plates at room temperature for 30min. The luminescence signal was quantified using a ViewLux plate reader (Perkin Elmer, Shelton, CT).
(In general: qHTS replaces the single test concentration by a dilution series.)
Regarding `CCC(C)=O`, the “activity change, negative = inhibition” value was 0.492%.
With `O=C(Nc1ccc([N+](=O)[O-])cc1)Nc1ccc([N+](=O)[O-])cc1`, the “activity change, negative = inhibition” value was -23.8% [at 42.5 µM].
`CCN(CC)CCNC(=O)c1ccc(NC(C)=O)cc1`: the “activity change, negative = inhibition” value was -1.83% [at 42.5 µM].
Still for that read-out and setting: as for `Cn1c(=O)c2c(ncn2CC(=O)O)n(C)c1=O`, the figure is 4.83% [at 42.5 µM]; as for `CCOC(=N)CC(=O)OCC`, -4.52%.
Take `CCN(Cc1cccc(S(=O)(=O)O)c1)c1ccc(C(=C2C=CC(=[N+](CC)Cc3cccc(S(=O)(=O)[O-])c3)C=C2)c2ccccc2)cc1`: the “activity change, negative = inhibition” value is -0.402% [at 42.5 µM].
Regarding `CC(=O)CC(c1ccc([N+](=O)[O-])cc1)c1c(O)c2ccccc2oc1=O` (stereo not given), the “activity change, negative = inhibition” value is 5.99% [at 42.5 µM].
Still for that read-out and setting: as for `CNC(=O)N(c1ccccc1)c1ccccc1`, the figure is 4.65%; as for `CCCCCCCCCCCC(=O)[O][Sn]([CH2]CCC)([CH2]CCC)[O]C(=O)CCCCCCCCCCC`, -5.38% [at 42.5 µM]; as for `COc1ccccc1N=Nc1c(S(=O)(=O)O)cc2cc(S(=O)(=O)O)cc(NC(C)=O)c2c1O`, -15.6%.
The same measure, in the same setting: as for `O=Cc1c(Cl)cccc1Cl`, the figure is 1.64%; as for `Nc1ccc(Cl)cc1[N+](=O)[O-]`, -3.96%.
The same measure, in the same setting: as for `CCCCCCCCCOC(C)=O`, the figure is -0.32%.
With `COCc1c(C(C)C)nc(C(C)C)c(/C=C/[C@@H](O)C[C@@H](O)CC(=O)O)c1-c1ccc(F)cc1`, the Potency entry is “inactive”.
`CCc1cccc(N(C)C(N)=Nc2cccc3ccccc23)c1`: the “activity change, negative = inhibition” value was 6.07% [at 42.5 µM].
Same read-out and setting: as for `CC(=O)Nc1ccc(N)cc1`, the figure is 6.6%; as for `c1ccc(COCc2ccccc2)cc1`, -1.67%.
Take `CC(=O)Oc1ccc(C(=C2CCCCC2)c2ccc(OC(C)=O)cc2)cc1`: the “activity change, negative = inhibition” value was -7.2% [at 42.5 µM].
Regarding `OC(CCCN1CCCCC1)(c1ccccc1)c1ccccc1`, the “activity change, negative = inhibition” value is 2.43% [at 42.5 µM].
Same read-out and setting: as for `O=C(CCCN1CCC(O)(c2ccc(Br)cc2)CC1)c1ccc(F)cc1`, the figure is 0.795% [at 42.5 µM]; as for `CCCCCCCCCCCC[N+](C)(C)CC(=O)[O-]`, -7.15%.
On the same count and under the same terms, as for `Oc1ccc(Nc2ccccc2)cc1`, the figure is -16.6%; as for `C=CC(=C)CCCC(C)(C)OC(C)=O`, -0.0808%; as for `CCCCCCCCCCOS(=O)(=O)O`, -1.13%.
For the compound `COCC(O)CO` (stereo not given), the “activity change, negative = inhibition” value was 1.23%.
For `COC(=O)c1cc(S(N)(=O)=O)ccc1OC`, the “activity change, negative = inhibition” value is 16% [at 42.5 µM].
In the case of `OCC1CC=CCC1` (stereo not given), the “activity change, negative = inhibition” value is -0.327%.
On the same count and under the same terms, as for `CCCOCCOCCO`, the figure is 0.32%.
Still for that read-out and setting: as for `CC(C)(CCl)c1ccccc1`, the figure is -0.118%.
Still for that read-out and setting: as for `Cc1cnc(C)c(C)n1`, the figure is 4.89%; as for `Nc1c(I)cc(I)c(C(=O)N(CCC(=O)O)c2ccccc2)c1I`, 9.12% [at 42.5 µM].
In the case of `O=C(OCCOCCO)c1ccccc1Nc1cccc(C(F)(F)F)c1`, the “activity change, negative = inhibition” value was 12.3% [at 42.5 µM].
The same measure, in the same setting: as for `CCOC(=O)c1ccccc1C`, the figure is 2.7%; as for `CC(=O)OCC(=O)[C@H]1CC[C@H]2[C@@H]3CCC4=CC(=O)CC[C@]4(C)[C@H]3CC[C@]12C`, 0.401% [at 42.5 µM]; as for `CCC(C)(C)C1CCC(O)CC1` (stereo not given), 3.35%.
Still for that read-out and setting: as for `Nc1ccc(S(=O)(=O)O)c(N)c1`, the figure is -1.3%; as for `COC(=O)[C@@H]1CC2=CC(=O)CC[C@]2(C)[C@@]23O[C@@H]2C[C@@]2(C)[C@@H](CC[C@@]24CCC(=O)O4)[C@H]13`, 5.99% [at 42.5 µM].
In the case of `C[Si](NC1CCCCC1)(NC1CCCCC1)NC1CCCCC1`, the “activity change, negative = inhibition” value was 3.78%.
Still for that read-out and setting: as for `N#C[C@@H]1C[C@@H]2C[C@@H]2N1C(=O)[C@@H](N)C12CC3CC(CC(O)(C3)C1)C2`, the figure is -1.94% [at 42.5 µM].
In the case of `O=C(CS)OCCOC(=O)CS`, the Potency was 8.63 µM (active).
